# Screening results from PubChem.
# SMN2 splice enh – SMN2 splice variant enhancement | HEK293 SMN2-luciferase splicing reporter, luminescence, 30-36 h | Potency, µM (highest dose often 46.1 µM), for inactives: top-dose activity change, positive = activation, most hits filed as activators | hit rate 2.8% among 210,000 | AID 1458; further: % of control where 0% means no effect; nearly all actives have a fitted effect of over 55% in size
#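 qHTS luciferase splicing reporter: luminescence rises when SMN2 exon 7 is included in transfected HEK293 cells. Compound exposure lasted 30-36 h at 37C, with 4.5 mM final sodium butyrate as control, followed by a ONE-Glo read.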
# ELG1 genotox – genotoxicity induction in ELG1-luciferase HEK293T cells | HEK293T ELG1-luciferase reporter, luminescence, 16 h | Potency, µM (series often up to 46 µM), without a hit: top-dose activity change, positive = activation, hits mostly activators | hit rate 1.3% among 330,000; further: % of control where 0% means no effect; nearly all actives have a fitted effect of over 60% in size
#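 Cells (2,000/well) expressing the ELG1-luciferase fusion are dosed by pin tool and kept 16 hr at 37 °C, 5% CO2. Signal comes from ONE-Glo luciferase reagent after 30 min at room temperature.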
# Rab9 prom act – activates the Rab9 promoter; Huh7 Rab9 promoter-luciferase reporter, luminescence, 24 h; Potency, µM (series often up to 9.22 µM), for the others: at the top dose activation, negative = inhibition, hits mostly activators; hit rate 2.8% among 320,000; AID 485297; further: % of control where 0% means no effect; nearly all actives have a fitted effect of over 60% in size
#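 Cells were plated at 1500 per well in reduced-serum medium with 10% FBS and left 2 h. Compound in DMSO was then added for 24 h at 37 °C. Reporter signal was read by luminescence after 10 min with luciferase detection reagent.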
# FLuc counter – inhibits or activates purified firefly luciferase, miR-21 counter-screen; P08659; purified FLuc, Km substrates, luminescence inhibition; Potency, µM (highest dose often 57.5 µM), for inactives: at the top dose activity change, negative = inhibition, usual class: inhibitors; hit rate 6.9% among 360,000;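 further: plate controls were vehicle for no effect and reference inhibitor for full effect; nearly all actives have a fitted effect of over 55% in size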
# Target sequence (P08659 whole entry, looked up): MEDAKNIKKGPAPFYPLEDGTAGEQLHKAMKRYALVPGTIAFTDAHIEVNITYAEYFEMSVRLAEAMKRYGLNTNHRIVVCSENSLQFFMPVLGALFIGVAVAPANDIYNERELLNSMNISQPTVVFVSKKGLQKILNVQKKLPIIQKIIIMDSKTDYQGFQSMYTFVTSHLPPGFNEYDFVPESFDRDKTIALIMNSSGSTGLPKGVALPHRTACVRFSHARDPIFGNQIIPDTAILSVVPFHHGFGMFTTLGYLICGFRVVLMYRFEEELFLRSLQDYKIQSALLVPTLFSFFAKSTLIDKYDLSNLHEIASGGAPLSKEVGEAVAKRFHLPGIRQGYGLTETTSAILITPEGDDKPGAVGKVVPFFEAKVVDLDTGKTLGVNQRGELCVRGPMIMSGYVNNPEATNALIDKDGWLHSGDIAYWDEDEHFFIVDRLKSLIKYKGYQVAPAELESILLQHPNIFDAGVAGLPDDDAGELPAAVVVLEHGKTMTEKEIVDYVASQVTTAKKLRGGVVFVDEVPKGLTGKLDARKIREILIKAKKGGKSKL
#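 Purified P. pyralis luciferase (10nM final) with 10uM D-luciferin and 10uM ATP (Km levels) in 50mM Tris acetate pH 7.5, 10mM Mg acetate, 0.01% Tween-20, 0.05% BSA; qHTS 6-point titration, ~60 µM downward; luminescence read.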
# NPC1 promoter act – activators of NPC1 promoter | AID 485313 | hit rate 2.4% among 320,000 | Potency, µM (doses to about 9.22 µM), for the others: at the top dose activation, most hits filed as activators | Huh7 NPC1 promoter luciferase reporter, 24 h; further: % of control where 0% means no effect; nearly all actives have a fitted effect of over 60% in size
#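 NPC1 promoter–luciferase Huh7 cells; 24 h compound; luminescence.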
# Numbers without * were called inactive; ? = inconclusive; . = not tested or not shown; [ ] = another dose, or the depositor's remark. Most compounds without a hit are left out; they make up all but 7.5% or so of the library. The call rests on the fitted dose curve; in most records, active means well fitted curve in the direction sought with a large enough effect; inconclusive means small, poorly fitted or top-dose-only effect, or another doubt; inactive means no such curve, though single readings can be large; an effect the other way counts as inactive or inconclusive. Potency means the concentration at half of the fitted maximal effect.
SMILES,SMN2 splice enh,ELG1 genotox,Rab9 prom act,FLuc counter,NPC1 promoter act
COC(=O)C1=C(O)/C(=C/c2cccc(OC)c2O)N=C1C,.,13%,?,15µM*,-4%
C/C(=C\C(=O)Nc1cc(C)on1)c1ccccc1,?,14%,27%,12µM*,29%
Cc1nnc(Sc2nc3ccccc3o2)c2ccccc12,.,15%,0%,19µM*,-5%
O=C(N=Nc1c(O)[nH]c2ccccc12)c1cc(-c2ccc(F)cc2)n[nH]1,19%,-3%,-5%,0%,-2%
COCCN(CCOC)c1ncnc2c1cnn2-c1ccccc1,.,6%,16%,-15%,5%
Oc1ccc(N=Nc2cccc(Cl)c2)cc1C=Nc1ccc(N2CCOCC2)cc1,-67%,7%,0%,-17%,13%
CNc1nc(N/N=C/c2ccc([N+](=O)[O-])cc2)nc(Nc2ccccc2)n1,-30%,-3%,-3%,?,0%
CCOc1ccc2nc(/N=C/c3c(C)[nH]n(-c4ccccc4)c3=O)sc2c1,22µM*,?,?,6.7µM*,?
CCCCOc1ccc(C(=O)Nc2ccc(-c3nc4ccccc4s3)cc2C)cc1,-15%,.,.,-16%,.
O=C(O)c1cccc(Nc2ccc([N+](=O)[O-])cn2)c1,.,0%,7%,?,1%
COc1ccc(NC(=O)Nc2ccc3c(c2)N(C)C(=O)CS3)cc1Cl,-22%,-2%,1%,17µM*,-1%
O=C(N/N=C/c1ccc(N2CCOCC2)cc1)c1ccncc1,.,0%,-7%,?,2%
Clc1cccc(-c2cc3nc4c(c(N5CCN(c6cnccn6)CC5)n3n2)CCCC4)c1,-60%,-1%,9%,12µM*,-1%
Cc1cc(OCC(=O)Nc2cccc(S(=O)(=O)NC3=NCCCCC3)c2)ccc1Cl,-14%,-5%,0%,17µM*,0%
Cc1ccc(N/N=C/c2ccc3c(c2)OCCO3)cc1Cl,20µM*,?,4%,24µM*,12%
N#C/C(=C1/C(=O)Nc2ccc(Br)cc21)c1ccccn1,4%,-4%,2%,4%,2%
CC(=O)COc1ccc2c3c(c(=O)oc2c1C)CCCCC3,?,7.3µM*,?,-18%,?
COc1ccc(/C=N/NC(=O)c2nnn(-c3nonc3N)c2-c2cccs2)cc1OC,.,-11%,11%,19µM*,0%
O=C(Nc1ccccc1)Nc1ccc2c(c1)CCC2,.,?,3.5µM*,2.7µM*,2.5µM*
O=C(CN1CCCc2ccccc21)N/N=C/c1ccccc1,-3%,2%,0%,-15%,-6%
Cn1c(O)c(/C=C2\C=Nc3ccccc32)sc1=Nc1ccc(C(=O)O)cc1,.,0%,11%,?,2%
Cc1ccc2cc3cc(C(=O)NC4CC4)oc3nc2c1,.,?,2.5µM*,11µM*,4µM*
Cc1cc(C)nc(SCc2cc(=O)c(OC(=O)c3cc([N+](=O)[O-])ccc3Cl)co2)n1,2%,0%,-1%,4%,0%
CCCc1cc(C(=O)Nc2cc(C)ccc2O)no1,.,15µM*,-19%,2.7µM*,27%
COc1cc(NC(=O)c2ccc3c(c2)OCCO3)ccc1NC(=O)c1ccco1,.,1%,29%,3.4µM*,22%
SMILES,SMN2 splice enh,ELG1 genotox,Rab9 prom act,FLuc counter,NPC1 promoter act
COc1cccc(-n2cc(C(=O)NCCc3cccc(C)c3)c3ccccc3c2=O)c1,.,.,.,-11%,.
O=C(NC1(O)C(=O)c2ccccc2C1=O)c1ccc(C(F)(F)F)cc1,.,0%,1%,-14%,3%
N#Cc1c(/N=C/C=C/c2ccccc2)sc2c1CCCC2,-11%,6%,?,6.7µM*,23%
O=C(CSc1ccc(Cl)cc1)Nc1ccc(NC(=O)c2ccco2)cc1,?,3%,20%,12%,17%
CC(C)CN(CC(C)C)S(=O)(=O)c1ccc(C(=O)Nc2sc3c(c2C(N)=O)CC(C)(C)NC3(C)C)cc1,.,.,.,0%,.
Cc1ccc(C)c(CSc2nnc(-c3ccccn3)n2N)c1,-10%,-4%,14%,-10%,5%
COC(=O)c1ccc(NC(=O)C2CCN(C(=O)Nc3ccccc3)CC2)cc1,.,1%,21%,?,3%
CCN(CC)CCCN(c1ccccc1)C1Cc2ccccc2C1,.,.,-25%[46.1 µM],.,-14%[46.1 µM]
COc1cc(/C=C2/C(=O)NN(c3cccc(C)c3)C2=O)cc([N+](=O)[O-])c1O,6%,1%,-4%,21µM*,-1%
